# Legend:
# Assay type in all cases: functional
# Plasmodium falciparum [1] = experiment: GSK_TCMDC: Inhibition of Plasmodium falciparum 3D7 in whole red blood cells, using parasite LDH activity as an index of growth. Test compounds present at 2uM
# Plasmodium falciparum [2] = experiment: GSK_TCMDC: Inhibition of Plasmodium falciparum Dd2 in whole red blood cells, using parasite LDH activity as an index of growth. Test compounds present at 2uM
# HepG2 = experiment: GSK_TCMDC: Percent inhibition of human HepG2 cell line. Test compounds present at 10uM.
SMILES,Inhibition (Plasmodium falciparum [1]) [%],Inhibition (Plasmodium falciparum [2]) [%],Inhibition (HepG2) [%]
COc1ccc(F)cc1-c1cccc(CNC2CCN(CC3Cn4c(=O)ccc5ccc(F)c3c54)CC2)c1.O=C(O)C(F)(F)F (centres undefined),100,27,46
COc1cc(OC)nc(-c2cccc(NC(=O)c3ccc4c(=O)n(CCN5CCCCC5)cnc4c3)c2)n1,100,86,11
Cc1noc(C)c1-c1ccc2c(Nc3cccc4c3-c3ccccc3C4=O)c(C(=O)NCc3ccccc3I)cnc2c1,99,99,27
COc1cc2ncnc(Nc3ccc(OCc4ccccc4Br)c(OC)c3)c2cc1OC.Cl,100,62,11
COCCN1CCC(NCC(C)(C)c2nc(-c3ccc(Cl)c(O)c3)c(-c3ccncc3)[nH]2)CC1.Cl,100,47,0
O=C(c1ccco1)N1CCN(c2ccc([N+](=O)[O-])c(NC3CC3)c2)CC1,100,99,0
Cc1nc(-c2nc(NCCc3cnccn3)ncc2-c2ccsc2)sc1C,98,40,0
COc1ccc(OCCCN2CCN(CC(c3ccc(F)cc3)N3CCN(C(C)C)CC3)CC2)c2ccccc12.O=C(O)C(F)(F)F (centres undefined),100,32,30
CN1CCC(NCc2ccc(-c3cccc(S(=O)(=O)NCc4ccccc4)c3)cc2)CC1.O=C(O)C(F)(F)F,100,94,72
CCc1cn2c3c(cc(C(=O)N[C@@H](Cc4ccccc4)[C@H](O)CNCCOC)cc13)N(C)S(=O)(=O)CC2.O=CO,98,56,7
O=S(=O)(c1c(Cl)cc(Cl)cc1Cl)N1CCCCC(c2ccc(F)c(F)c2)=N1,87,65,5
O=C(O)C(F)(F)F.O=S(=O)(NCCN1CCCC1)c1ccc(-c2ccc(CNCc3ccccc3)cc2)cc1,99,28,47
CCC(C)c1ccc(Nc2nc(C)cc(N(CC)CCCN3CCCCC3)n2)cc1.O=C(O)C(F)(F)F (centres undefined),100,83,55
O=C(COc1ccccc1Cl)N1CCc2cc3nccc(N4CCN5CCC[C@H]5C4)c3cc21,91,99,4
O=C(/C=C/c1ccc(Cl)c(Cl)c1)N1CCC(CN2CCC(Cc3nc4ccccc4[nH]3)CC2)CC1,100,95,34
N[C@@H](COc1cccc2c(-c3ccncc3)c(-c3cccc(NC(=O)Nc4ccccc4)c3)nn12)c1ccccc1,100,71,9
CN1CCN(c2ccc(CNc3ccc4ncc(-c5ccc(OC(F)(F)F)cc5)n4n3)cc2)CC1,94,87,13
Cc1nnc(-c2cccc(Nc3ccnc4cc(-c5nccs5)ccc34)c2)o1.Cl,95,89,38
Cc1ccccc1C1CCN(C2CCC(NC(=O)c3ccc(-c4ccccn4)s3)CC2)CC1 (centres undefined),87,17,32
Cc1sc(C)c(C(F)(F)F)c1CNCCCNc1cc(=O)c2ccccc2[nH]1.Cl,96,43,0
CN(CCc1ccccn1)Cc1ccc(-c2ccc(-c3nc4ccccc4[nH]3)s2)cc1,100,48,29
COc1ccc2ncc(F)c(CCN3CC[C@@H](CNCc4nc5c(cc4C)SCC(=O)N5)C3)c2n1.Cl,91,42,14
COc1ccc2nc3ccccc3c(NCCN3CCN(C)CC3)c2c1,81,10,11
O=C(Nc1ccc(-c2cccc(-c3nc4cc(C(F)(F)F)ccc4[nH]3)c2)cc1)c1ccncc1,100,23,63
Cl.NC1=NC2(CCCCC2)N(Cc2ccc(Cl)c(Cl)c2)C(N)=N1,86,76,22
Cc1ccc(C)c2sc(N(CCCn3ccnc3)C(=O)C=Cc3cccs3)nc12.Cl,100,93,20
Cc1cc(=NN=Cc2ccccc2F)c2cc(F)ccc2[nH]1,100,97,9
O=C(O)c1ccc(-c2c[nH]c3ncc(-c4ccc(Cl)cc4)cc23)cc1,97,99,39

# Reference: ChEMBL document CHEMBL1157539, “Thousands of chemical starting points for antimalarial lead identification” (Nature, 2010)
